Results on 24 compounds are retold here after PubChem BioAssay (NCATS).

The target in experiment [1] is Phospholipid hydroperoxide glutathione peroxidase GPX4 (Homo sapiens) (UniProt P36969). Nature of the experiment: Primary qHTS Assay for Inhibitors of Recombinant Selenoprotein Glutathione Peroxidase 4 (GPX4) (AID 1845192). Also: nearly all actives have a fitted effect of over 65% in size. Also: potency is read from the fitted curve at half-maximal effect. As to activity change, negative = inhibition: series mostly up to about 50 µM; % is scaled to controls: 0 for no effect and ±100 for the full control effect. A digest of the protocol: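 NADPH consumption followed by fluorescence at 340/450 nm, t=0 and after 15 min at room temperature. Reaction started with cumene hydroperoxide (0.5 mM final) after 30 min compound–GPX4 preincubation; final 200 nM GPX4, 100 nM GR, 1 mM GSH, 0.5 mM NADPH.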
Phospholipid hydroperoxide glutathione peroxidase GPX4 (Homo sapiens), sequence (P36969 whole entry, looked up): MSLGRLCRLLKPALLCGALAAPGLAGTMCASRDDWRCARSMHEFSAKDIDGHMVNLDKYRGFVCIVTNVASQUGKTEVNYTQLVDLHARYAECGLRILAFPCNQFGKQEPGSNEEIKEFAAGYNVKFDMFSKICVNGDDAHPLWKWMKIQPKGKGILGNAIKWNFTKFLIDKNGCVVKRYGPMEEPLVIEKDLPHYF

Experiment [2] has as its target Luciferin 4-monooxygenase (Photinus pyralis) (UniProt P08659). Nature of the experiment: Primary firefly luciferase (FLuc) qHTS assay for identification of artifact compounds. (AID 1845220). Also: nearly all actives have a fitted effect of over 60% in size.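 As to activity change, negative = inhibition: series mostly up to about 54 µM; plate controls were DMSO vehicle for no effect and no enzyme for full effect.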 The method, boiled down:
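Compounds sat 15 min at room temperature with 10 uM luciferin and 10 uM ATP (pH 7.6 Tris acetate). Firefly luciferase (10 nM final) was then added, and luminescence was read 5 min later. Data normalized to no-enzyme and DMSO controls were Hill-fitted.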
Background: Quantitative high-throughput screening tests each substance at several concentrations.

The nature of experiment [3]: Primary fluorescence-based thiol-reactive (MSTI) qHTS assay for identification of artifact compounds. (AID 1845221). Also: nearly all actives have a fitted effect of over 65% in size. Also: potency is read from the fitted curve at half-maximal effect.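 As to activity change, negative = thiol reactive: series mostly up to about 54 µM; thiol-reactive compounds lower the probe fluorescence signal.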 A digest of the protocol:
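One-hour, room-temperature, dark incubation of compound with 4 uM MSTI in PBS (pH 7.4, 2% DMSO) precedes a fluorescence read at 525 nm excitation, 598 nm emission; Hill-equation fitting yields concentration-response values.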

Experiment [4] concerns Nanoluciferase (engineered Oplophorus gracilirostris luciferase). Briefly: Primary Nanoluciferase (NLuc) qHTS assay for identification of artifact compounds. (AID 1845222).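 Also: series mostly up to about 54 µM; 0% = DMSO and -100% = no enzyme.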 A digest of the protocol:
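Luminescence from secreted NLuc (filtered, 1:55-diluted S16 cell medium) read 5 min after Nano-Glo substrate; compounds preincubated 15 min, RT. Hill fits of inhibition normalized to DMSO and no-enzyme.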

Unmarked numbers belong to inactive results. Results filed as inconclusive are left out. The source made the active and inactive calls. Calls follow the shape of the dose curve; as a rule, active = well fitted curve in the direction sought with a large enough effect; inconclusive = small, poorly fitted or top-dose-only effect, or another doubt; inactive = no such curve, though single readings can be large; an effect the other way counts as inactive or inconclusive.

For the compound `COc1cc2c(cc1OC)CN(C(=O)/C=C/c1c(-c3ccccc3)n(C)c3ncccc13)CC2`, the Potency entry in experiment [1], in experiment [2], in experiment [3] and in experiment [4] was “inactive” throughout.

As to `CCNC1(C(N)=O)CCN(c2ncnc3c2nc(-c2ccccc2Cl)n3-c2ccc(Cl)cc2)CC1`, the Potency entry in experiment [1], in experiment [2], in experiment [3] and in experiment [4] was “inactive” throughout.

Consider `COc1ccc(C(=O)O[C@H]2C=COC=C3C=C4C(=O)N(C)C(=S)C(=O)N4[C@@H]32)cc1Oc1cc(C=O)ccc1O`, for which the Potency in experiment [1] is 3.13 µM (active). Besides, the Potency entry in experiment [2], in experiment [3] and in experiment [4] was “inactive” throughout.

With `COc1cc2c(cc1-c1c(C)noc1C)ncc1[nH]c(=O)n(C(C)c3ccccn3)c12` (stereo not given), the Potency entry in experiment [1], in experiment [2], in experiment [3] and in experiment [4] was “inactive” throughout.

In the case of `N#Cc1ccc(Nc2nc(-c3ccc(O)cc3O)cs2)cc1C(F)(F)F`, the Potency result in experiment [1], in experiment [2] and in experiment [4] was “inactive” each time. Further, in experiment [3], the Potency is 2.99 µM (active).

In the case of `O=C(Nc1ccccc1Br)NC1CCN(c2ccc(C(F)(F)F)cn2)C1` (stereo not given), the Potency result in experiment [1], in experiment [2], in experiment [3] and in experiment [4] was “inactive” throughout.

With `CC(NCCCc1cccc(C(F)(F)F)c1)c1cccc2ccccc12` (stereo not given), the Potency entry in experiment [1], in experiment [2], in experiment [3] and in experiment [4] was “inactive” in each case.

With `C=C1C(=O)O[C@@H]2[C@H]1CC[C@H](C)C(CCC(=O)O)C2(C)O` (stereo not given in full), the Potency entry in experiment [1], in experiment [2], in experiment [3] and in experiment [4] was “inactive” each time.

For `C/C=C/C=C/C=C/C(=O)O[C@@H]1C=C2COC(=O)[C@]2(O)[C@@]2(C)CCCC(C)(C)[C@H]12`, the Potency entry in experiment [1], in experiment [2], in experiment [3] and in experiment [4] was “inactive” each time.

With `CC[C@H]1OC(=O)[C@H](C)[C@@H](O[C@H]2C[C@@](C)(OC)[C@@H](O)[C@H](C)O2)[C@H](C)[C@@H](O[C@H]2O[C@H](C)C[C@H](N(C)C)[C@H]2O)[C@](C)(O)C[C@@H](C)C(=O)[C@H](C)[C@@H](O)[C@]1(C)O`, the Potency entry in experiment [1], in experiment [2], in experiment [3] and in experiment [4] was “inactive” each time.

Regarding `CO[C@H]1O[C@@H]2O[C@@]3(C)CCC4[C@H](C)CCC([C@H]1C)[C@]42OO3` (stereo not given in full), the Potency entry in experiment [1], in experiment [2], in experiment [3] and in experiment [4] was “inactive” each time.

In the case of `Cc1c(Cl)cccc1S(=O)(=O)Nc1nc(NCCc2ccccc2)nc2c1CN(Cc1ccccc1)CC2`, the Potency result in experiment [1], in experiment [2], in experiment [3] and in experiment [4] was “inactive” throughout.

As to `CCC/C=C/c1cc2c(C=O)c(O)c(CC=C(C)C)cc2o1`, the Potency entry in experiment [1], in experiment [2] and in experiment [4] was “inactive” in each case. For the same compound, in experiment [3], the Potency was 23.8 µM (active).

Turning to `O=C(Nc1ccccc1)N1CCN(c2nc(-c3ccccc3)ns2)CC1`, the Potency result in experiment [1], in experiment [2], in experiment [3] and in experiment [4] was “inactive” in each case.

In the case of `Cc1c(NC(=O)OCC2COCCN2)cn2ncnc(Nc3ccc4c(cnn4Cc4cccc(F)c4)c3)c12` (stereo not given), the Potency result in experiment [1], in experiment [2], in experiment [3] and in experiment [4] was “inactive” throughout.

As for `CCCCCCOC(=O)/N=C(\N)c1ccc(NCc2nc3cc(C(=O)N(CCC(=O)OCC)c4ccccn4)ccc3n2C)cc1`, the Potency result in experiment [1], in experiment [2] and in experiment [3] was “inactive” in each case.

On to `O=c1cc(OCc2ccc(F)cc2)ccn1-c1ccc(OCCN2CCCC2)cc1`, for which the Potency result in experiment [1], in experiment [2], in experiment [3] and in experiment [4] was “inactive” each time.

With `CCCC(Nc1nc(-c2ccc(NC(=O)NCC)c(OC)c2)ncc1C)c1cccnc1` (stereo not given), the Potency result in experiment [1], in experiment [2], in experiment [3] and in experiment [4] was “inactive” in each case.

In the case of `CC1=C(c2ccc(NC(=O)c3c(F)cccc3F)cc2)CN(c2nccs2)CC1`, the Potency entry in experiment [1], in experiment [2], in experiment [3] and in experiment [4] was “inactive” each time.

In the case of `CC(C)NC(=O)N1CC[C@H](N=C2Nc3cc(F)ccc3N(CC(F)F)c3ccc(Cl)cc32)C1`, in experiment [1], the Potency entry was “inactive”. Also, the activity change, negative = inhibition in experiment [2] was 1.25% [at 11.6 µM]. Besides, the activity change, negative = thiol reactive in experiment [3] was 70.3% [at 11.5 µM]. Moreover, in experiment [4], the activity, negative = inhibition is 1.94% [at 11.6 µM].

As for `CC#CCn1c(N2CCCC(N)C2)nc2c1c(=O)n(Cc1nc(C)c3ccccc3n1)c(=O)n2C` (stereo not given), the Potency entry in experiment [1], in experiment [2], in experiment [3] and in experiment [4] was “inactive” in each case.

For `C=CC(C)(O)CC[C@@H]1[C@@]2(C)CCCC(C)(C)C2CC[C@@]1(C)O` (stereo not given in full), the Potency entry in experiment [1], in experiment [2], in experiment [3] and in experiment [4] was “inactive” in each case.

Consider `CCOc1ccc(Cc2nc(-c3c(C)nc4ccccn34)cs2)cc1`, for which the Potency entry in experiment [1], in experiment [2] and in experiment [4] was “inactive” in each case. In experiment [3], the Potency is 1.68 µM (active).

For `CC(C)C[C@@H]1NC(=O)[C@@H]2C[C@@]34C[C@@H]5[C@@]6(C)CCCC(C)(C)C6CC[C@@]5(C)N(c5ccccc53)[C@H]4N2C1=O` (stereo not given in full), the Potency entry in experiment [1], in experiment [2], in experiment [3] and in experiment [4] was “inactive” throughout.
